Laboratory results as given in PubChem BioAssay AID1347076 (National Center for Advancing Translational Sciences (NCATS), 2019).
About 13,000 (3.2%) of roughly 400,000 compounds were called active. Another 18% or so got no clear call; they are omitted. Calls follow the shape of the dose curve; as a rule, active = well fitted cell-killing curve with a large enough effect; inconclusive = small, poorly fitted or top-dose-only effect, or effect the other way; inactive = flat fitted curve, though single readings scatter. The list comes from a sample in which actives are over-represented; it also holds similar structures and randomly drawn compounds. Where a call stands in place of a potency, no number is given.

Experiment: qHTS assay for MDR1-selective chemotherapeutics: Primary screen using the drug-selected MDR subline cells KB-V1; also: nearly all actives have a fitted effect of over 60% in size
Settings: KB-V1 MDR cells viability, CellTiter-Glo, 72 h; series mostly up to 46.1 µM
In short: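 Readout: CellTiter-Glo luminescence, 10 min after addition. Cells: KB-V1 MDR subline, 72 h at 37 degrees C with compound. Analysis: corrected, normalized data fitted to concentration-effect curves.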
Potency is read from the fitted curve at half-maximal effect.

Which Potency does the source give for `CCCCCCOc1ccc(OC(=O)c2cccnc2)cc1` here?
The Potency was “inactive”.

Which Potency does the source give for `O=[N+]([O-])c1cc(S(=O)(=O)N2CCCC2)ccc1NN=C1CCCC1` here?
Its Potency is 16.4 µM (active).

Which Potency does the source give for `Cc1nn(-c2ccccc2)c(C)c1NC(=O)COC(=O)c1cc(Cl)ccc1O` here?
Its Potency is “inactive”.

Which Potency does the source give for `Cc1ccc(NC(=O)c2oc3ccccc3c2C)c([N+](=O)[O-])c1` here?
The Potency was “inactive”.

With `COc1ccc(-c2coc3c(C(=O)NC(C)C)cccc23)c(C)c1` as the compound, how does the Potency read?
The Potency was “inactive”.

For `NC(=O)Cn1cc(/C=N\NS(=O)(=O)c2ccccc2)c2ccccc21`, which Potency is on record?
Its Potency is “inactive”.

For `CC(=O)Nc1cccc(-c2ccnc3c2CC(C)(C(=O)NCc2ccccc2)O3)c1` (configuration not stated), which Potency is on record?
Its Potency is 16.4 µM (active).

For `CC1CCc2c(sc3nc4n(c(=O)c23)CCS4)C1` (configuration not stated), which Potency is on record?
The Potency was “inactive”.

With `CCn1c(C)c(C)c2cc(C(=O)N3CCN(c4cccc(C)c4C)CC3)ccc21` as the compound, how does the Potency read?
Its Potency is “inactive”.

Which Potency does the source give for `COc1ccc(C/C(C)=N/NC(=O)c2cc(C)oc2C)cc1` here?
Its Potency is “inactive”.

Which Potency does the source give for `COc1ccc(S(=O)(=O)N2CCC(C(=O)N3CCCC3)CC2)cc1C` here?
Its Potency is “inactive”.

With `COc1ccc(C(=O)C(C)OC(=O)c2cccc(S(=O)(=O)Nc3c(C)n(C)n(-c4ccccc4)c3=O)c2)cc1` (configuration not stated) as the compound, how does the Potency read?
Its Potency is “inactive”.

Which Potency does the source give for `COCCCNc1ccn2nc(-c3ccc(CC(C)C)cc3)cc2n1` here?
The Potency was “inactive”.

Which Potency does the source give for `CN(CC(=O)NCCc1ccccn1)S(=O)(=O)c1ccc(Cl)cc1` here?
Its Potency is “inactive”.

With `OCCNc1ncnc2oc(-c3ccco3)c(-c3ccco3)c12` as the compound, how does the Potency read?
The Potency was “inactive”.

With `COc1cccc(Cn2cc(/C=N/NC(=O)c3cc(O)cc(O)c3)c3ccccc32)c1` as the compound, how does the Potency read?
Its Potency is “inactive”.

Which Potency does the source give for `CCCCNC(=O)CCNC(=O)c1ccc(C(C)(C)C)cc1` here?
The Potency was 14.6 µM (active).

With `CN1CCN(CCCCOc2ccccc2-c2ccccc2)CC1` as the compound, how does the Potency read?
The Potency was “inactive”.

For `O=C(COC(=O)c1ccccc1Br)Nc1nnc(-c2ccccc2)o1`, which Potency is on record?
Its Potency is “inactive”.

With `O=C(Nc1cccc2cccnc12)c1ccc2sc([C@H]3C[C@H](O)[C@@H](CO)O3)nc2c1` as the compound, how does the Potency read?
Its Potency is “inactive”.

For `CCOC(=O)C1(C)CCCN(C(=O)c2ccc(N(C)C)cc2)C1` (configuration not stated), which Potency is on record?
Its Potency is “inactive”.

For `CC(=O)Nc1cncc(-c2ccccc2CO)n1`, which Potency is on record?
The Potency was “inactive”.

Which Potency does the source give for `CCOC(=O)c1c(-c2ccc(-c3ccccc3)cc2)csc1NC(=O)CCC(=O)O` here?
Its Potency is “inactive”.

With `Cc1ccc(CNC(=O)CSc2c3c(nc4cc(Cl)ccc24)CCCC3)cc1` as the compound, how does the Potency read?
The Potency was “inactive”.

For `NCCCNC(=S)NCCCN(Cc1ccc(Cl)cc1)c1ccc(Br)cn1`, which Potency is on record?
Its Potency is “inactive”.

With `COC(=O)N/N=C/c1cn(CCCOc2ccc(C)cc2)c2ccccc12` as the compound, how does the Potency read?
The Potency was 18.4 µM (active).

Which Potency does the source give for `c1ccc(-c2nnc(SCc3nc4ccccc4[nH]3)o2)cc1` here?
The Potency was 20.6 µM (active).

Which Potency does the source give for `Cn1c(=O)c2c(nc(NCCc3ccccc3)n2Cc2ccccc2)n(C)c1=O` here?
The Potency was 6.51 µM (active).

With `CC1(C(=O)NCc2ccccc2)CSCC(=O)N1CCCN1CCOCC1` (configuration not stated) as the compound, how does the Potency read?
The Potency was “inactive”.

With `COc1ccc(-c2cc(NCc3ccc(F)cc3)n3cnnc3n2)cc1` as the compound, how does the Potency read?
Its Potency is “inactive”.

For `CCOC(=O)c1c(NC(=O)COC(=O)c2ccc(S(=O)(=O)C(F)F)cc2)sc(C(=O)N(C)C)c1C`, which Potency is on record?
The Potency was “inactive”.

Which Potency does the source give for `CN(C)C(=O)c1cccc(-c2cnc3c(NC=O)cc(-c4ccc(C(=O)N5CCOCC5)cc4)cn23)c1` here?
The Potency was “inactive”.

For `C[C@H](CO)N1C[C@H](C)[C@@H](CN(C)Cc2ccc3c(c2)OCO3)OCc2cnnn2CCCC1=O`, which Potency is on record?
Its Potency is “inactive”.

For `COc1ccc(NC(=O)C2Cc3c(-c4cccc(NC(C)=O)c4)ccnc3O2)cc1OC` (configuration not stated), which Potency is on record?
The Potency was “inactive”.

Which Potency does the source give for `CCc1ccc(C(CNc2nc(C(F)(F)F)nc3ccccc23)N(C)C)cc1` (configuration not stated) here?
Its Potency is 16.4 µM (active).

For `CCCCCCNC(=O)O[C@H]1CN(C(=O)OC(C)C)N(C(=O)OC(C)C)[C@@H]2CN(S(=O)(=O)c3ccc(C)cc3)C[C@]12O`, which Potency is on record?
Its Potency is “inactive”.

With `CC(=NNC(N)=O)C1CC2CCC1CC2` (configuration not stated) as the compound, how does the Potency read?
The Potency was “inactive”.

With `Cc1ccc(-c2noc(CCC(=O)Nc3ccccc3N3CCN(C)CC3)n2)cc1` as the compound, how does the Potency read?
Its Potency is 20.6 µM (active).

Which Potency does the source give for `Cc1[nH]c2ccccc2c1C(=O)CN1CC(C)CC(C)C1` (configuration not stated) here?
Its Potency is “inactive”.

With `COc1ccccc1-n1c(-c2cc(-c3ccco3)[nH]n2)n[nH]c1=S` as the compound, how does the Potency read?
Its Potency is “inactive”.

With `O=C(CCl)NNc1nc(-c2ccccc2)c2cc(Cl)ccc2n1` as the compound, how does the Potency read?
The Potency was “inactive”.

Which Potency does the source give for `CCC(=O)Nc1sc(C(=O)Nc2ccccc2)c(C)c1C(=O)OC` here?
Its Potency is “inactive”.

With `O=C(Nc1cc(S(=O)(=O)Nc2ccc(Cl)cc2)ccc1O)c1ccc(F)cc1F` as the compound, how does the Potency read?
Its Potency is 23.1 µM (active).

With `CCOC(=O)c1ccc(NC(=O)c2csc3c2CCCCC3)cc1` as the compound, how does the Potency read?
The Potency was “inactive”.

Which Potency does the source give for `COc1ccccc1CNC(=O)c1cc(-c2cc(F)ccc2OC)n[nH]1` here?
Its Potency is “inactive”.

Which Potency does the source give for `C[C@H]1CN([C@@H](C)CO)C(=O)c2cc(C3=CCCCC3)cnc2O[C@@H]1CN(C)C(=O)Cc1ccccc1` here?
The Potency was “inactive”.

With `O=C1CC2(CCCCC2)Oc2ccc(OCC(=O)N3CCOCC3)cc21` as the compound, how does the Potency read?
Its Potency is 11.6 µM (active).

With `COc1ccc2c(c1)C=C(C(=O)NCc1cc(Br)ccc1OC)CO2` as the compound, how does the Potency read?
The Potency was “inactive”.

With `OC(c1ccc(Cl)c(F)c1)c1ncc(-c2ccccc2Cl)[nH]1` (configuration not stated) as the compound, how does the Potency read?
Its Potency is “inactive”.

With `COc1ccccc1-n1c(-c2ccc(C)cc2)cn2c3c(=O)n(C)c(=O)n(C)c3nc12` as the compound, how does the Potency read?
Its Potency is “inactive”.

With `CC(=NCc1ccco1)C1=C(O)c2ccccc2C1=O` as the compound, how does the Potency read?
The Potency was “inactive”.

With `O=C1NC(c2cccc(Cl)c2)Nc2ccccc21` (configuration not stated) as the compound, how does the Potency read?
Its Potency is 8.2 µM (active).

For `O=C(NCc1ccc2c(c1)OCO2)c1c(O)nc2sccn2c1=O`, which Potency is on record?
Its Potency is 8.2 µM (active).

With `COc1ccccc1-c1cc2nc(NCc3cccc(Cl)c3)ccn2n1` as the compound, how does the Potency read?
The Potency was “inactive”.

For `COc1ccc(/C=C(/NC(=O)c2ccccc2)C(=O)Nc2cccc(C(=O)O)c2)cc1`, which Potency is on record?
The Potency was “inactive”.

With `CN(C)C(CNC(=O)c1cc(Br)c(Br)s1)c1ccco1` (configuration not stated) as the compound, how does the Potency read?
The Potency was “inactive”.

Which Potency does the source give for `O=C(CN1CCCCC1)Nc1ccccc1C(=O)NC1CC1` here?
The Potency was “inactive”.

For `O=c1c(=O)n(Cc2c(F)cccc2Cl)ccn1Cc1ccccc1`, which Potency is on record?
The Potency was “inactive”.

For `CCc1nc2c(OCCOc3ccc(F)cc3)cccn2c1N(C)C(=O)c1ccccc1F`, which Potency is on record?
Its Potency is “inactive”.

For `COc1cc(/C=N/NC(=O)Nc2ccccc2)ccc1OCCOc1ccccc1C`, which Potency is on record?
Its Potency is 2.31 µM (active).

Which Potency does the source give for `O=C(CSc1nnc(-c2ccco2)n1-c1ccccc1)NCCc1ccccc1` here?
Its Potency is “inactive”.

Which Potency does the source give for `CCc1ccc(Sc2cc(C(=O)NCCCOC(C)C)c3ccccc3n2)cc1` here?
The Potency was “inactive”.
